Here are results for ten compounds from PubChem BioAssay (EPA / NIEHS).

The test system of test [1] is frog Estrogen Receptor (ER2), gene 100174814. The test is described as follows: ATG_frER2_XSP2: Attagene TRANS-FACTORIAL Multi-Species (XSP2) HepG2 Assay for frog Estrogen Receptor (ER2) (AID 2283828). The method, boiled down: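 Cells were transfected with reporter constructs under GAL4-UAS control, dosed with chemicals for 24 h, then lysed for RNA; the frog ER2-driven reporter mRNA was quantified by capillary electrophoresis of labeled PCR fragments, with activity fitted upward from DMSO.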

Test [2] addresses Peroxisome proliferator-activated receptor gamma (Homo sapiens) (UniProt P37231). The test is described as follows: ATG_hPPARg_XSP2: Attagene TRANS-FACTORIAL Multi-Species (XSP2) HepG2 Assay for human Peroxisome Proliferator-activated Receptor gamma (PPARg) (AID 2283829).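 Further: actives raise reporter mRNA above DMSO so AC50 reflects PPARg activation.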 The method, boiled down: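 Human HepG2 cells carried transiently transfected Gal4 reporter units and were treated with chemical for 24 h alongside androgen-receptor stimulants (3 nM 6-alpha-fluorotestosterone, 1.5 nM norgestrel). Reporter transcripts were detected by RT-PCR with capillary electrophoresis, analysed in the positive direction against DMSO.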

Test [3] addresses mouse Peroxisome Proliferator-activated Receptor gamma (PPARg), Pparg (gene 19016) (UniProt P37238). Put plainly: ATG_mPPARg_XSP2: Attagene TRANS-FACTORIAL Multi-Species (XSP2) HepG2 Assay for mouse Peroxisome Proliferator-activated Receptor gamma (PPARg) (AID 2283830).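 Further: hits are gains in reporter mRNA above DMSO so AC50 marks activation.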 The method in brief:
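Multiplexed TRANS reporter readout: after 24 h chemical exposure of transfected HepG2 cells (with 3 nM 6-alpha-fluorotestosterone, 1.5 nM norgestrel present), RNA reverse-transcribed, amplified, 6-FAM-labelled and resolved by capillary electrophoresis; mouse PPARg-Gal4 induction scored against DMSO.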

Test [4] has as its target Nuclear receptor subfamily 1 group I member 2 (Mus musculus) (UniProt O54915). The test is described as follows: ATG_mPXR_XSP2: Attagene TRANS-FACTORIAL Multi-Species (XSP1) HepG2 Assay for mouse Pregnane X Receptor (PXR) (AID 2283831). The method in brief: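 Fluorescence signals from capillary electrophoresis of RT-PCR-amplified reporter mRNA give the readout, gain-of-signal versus DMSO. Transfected HepG2 cells, 24 h dosing, medium contained 3 nM 6-alpha-fluorotestosterone and 1.5 nM norgestrel.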

Test [5] addresses zebrafish Thyroid Hormone Receptor alpha (TRa), thraa (gene 30670) (UniProt Q98867). The test is described as follows: ATG_zfTRa_XSP2: Attagene TRANS-FACTORIAL Multi-Species (XSP1) HepG2 Assay for zebrafish Thyroid Hormone Receptor alpha (TRa) (AID 2283832).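 Further: actives raise zebrafish TRa-Gal4 reporter transcript above DMSO baseline.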 The method, boiled down: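 HepG2, transient MRTU transfection, exogenous NR-Gal4 chimeras; 24 h dosing; mRNA readout via RT-PCR/CE fluorescence; positive direction vs DMSO.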

The test system of test [6] is zebrafish Peroxisome Proliferator-activated Receptor gamma (PPARg), gene 557037. The test is described as follows: ATG_zfPPARg_XSP2: Attagene TRANS-FACTORIAL Multi-Species (XSP2) HepG2 Assay for zebrafish Peroxisome Proliferator-activated Receptor gamma (PPARg) (AID 2283833).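 Further: reporter mRNA from a zebrafish PPARg GAL4 chimera measured by RT-PCR and capillary electrophoresis; actives increase reporter signal over DMSO so AC50 reflects activation.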 The method, boiled down:
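HepG2, transient MRTU transfection, 24 h compound; zfPPARg-GAL4 reporter mRNA by RT-PCR + capillary electrophoresis; gain-of-signal vs DMSO.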

The test system of test [7] is turtle Thyroid Hormone Receptor, alpha (TRa), gene 101949057. The test is described as follows: ATG_trTRa_XSP2: Attagene TRANS-FACTORIAL Multi-Species (XSP1) HepG2 Assay for turtle Thyroid Hormone Receptor, alpha (TRa) (AID 2283834).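 Further: hits raise reporter mRNA over the DMSO baseline so AC50 marks activators.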 Here is the method:
ATG_XSP2_multi-species_TRANS is a cell-based, multiplexed assay created by modifying the existing Attagene TRANS-FACTORIAL system to include a panel of nuclear receptors from some or all the following species: human (Homo sapiens), mouse (Mus musculus), frog (Xenopus laevis), zebrafish (Danio rerio), chicken (Gallus gallus), and turtle (Chrysemys picta). The ECOTOX-FACTORIAL format uses HepG2, a human liver cell line, with measurements taken at 24 hours after chemical dosing in a 24-well plate. Xsp2 included 3 nM 6-alpha-fluorotestosterone and 1.5 nM norgestrel to stimulate the androgen receptor.ATG_trTRa_XSP2 is one of 29 assay components measured or calculated from the ATG_XSP2_multi-species_TRANS assay. It is designed to make measurements of mRNA induction, a form of inducible reporter, as detected with fluorescence intensity signals by Reverse transcription polymerase chain reaction (RT-PCR) and Capillary electrophoresis technology.The assay endpoint ATG_trTRa_XSP2 was analyzed in the positive analysis fitting direction relative to DMSO as the negative control and baseline of activity. Using a type of inducible reporter, measures of mRNA for gain-of-signal activity can be used to understand the reporter gene at the transcription factor-level as they relate to the gene TR. Furthermore, this assay endpoint can be referred to as a primary readout, because this assay has produced multiple assay endpoints where this one serves a reporter gene function. To generalize the intended target to other relatable targets, this assay endpoint is annotated to the nuclear receptor intended target family, where the subfamily is non-steroidal.
Human liver HepG2 cells are transiently transfected with multiple reporter transcription units (MRTUs) in 6-well plates using FuGene 6 reagent (Roche; 3 ml FuGene/1 mg DNA). The MRTU constructs are regulated by a cis-regulating element (promoter). […] A major difference between the CIS and TRANS system is that in CIS activities of endogenous TFs are measured, whereas the TRANS assay evaluates changes in activities of exogenous, chimeric NR-Gal4 proteins. […] At the end of 24 hour incubation, total RNA was isolated using TriZol reagent (Invitrogen). The isolated RNA is then reverse-transcribed using oligo(dT) primer and Mo-MLV reverse transcriptase (Invitrogen) with DNAse I (Ambion) treatment for 30 min. The one-tenth of the produced cDNA was amplified by PCR using Taq DNA polymerase (Invitrogen) and two reporter sequence-specific primers. The PCR products were fluorescently labeled by primer extension with 6-arboxyfluorescein (6-FAM) 5'-labeled reporter sequence-specific primer (2 min at 95 C, 20 s at 68 C and 10 min at 72 C) and these products were digested with 5U of HpaI (New England Biolabs) for 2h at 37 C. The fragments were purified using Qiaquick PCR columns (Qiagen), analyzed on an ABI 3130xL genetic analyzer (Applied Biosystems) with peak positions identified by using a set of X-rhodamine (ROX)-labeled MapMarker1000 molecular weight standards (BioVentures). The raw capillary electrophoresis data was processed using Attagraph software (Attagene).

Test [8] is described as follows: ATG_M_61_XSP2: Attagene TRANS-FACTORIAL Multi-Species (XSP2) HepG2 Assay for M61 Transcription Factor (Internal Marker) (AID 2283835; active means hit-call score of the fitted dose curve at least 0.9, where 1 is the maximum; inactive means score below 0.9;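 further: reporter mRNA of an internal background marker read by RT-PCR and capillary electrophoresis; active means a rise in signal above the DMSO baseline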). The method, boiled down: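 Transient MRTU transfection of human HepG2; 24 h chemical dosing with 3 nM 6-alpha-fluorotestosterone + 1.5 nM norgestrel added for AR stimulation. RNA isolated, RT, PCR, FAM-labelled, HpaI cut, CE read. Positive direction vs DMSO.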

Test [9] deals with zebrafish Thyroid Hormone Receptor beta (TRb), thrb (gene 30607) (UniProt Q9PVE4). Put plainly: ATG_zfTRb_XSP2: Attagene TRANS-FACTORIAL Multi-Species (XSP1) HepG2 Assay for zebrafish Thyroid Hormone Receptor beta (TRb) (AID 2283836).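 On AC50: potency for induction of reporter signal above DMSO so agonist direction.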 The method, boiled down: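 Transfect HepG2 with multiple reporter transcription units, dose chemical, incubate 24 h. Isolate RNA, reverse-transcribe, amplify and fluorescently label reporter sequences, digest with HpaI, then resolve by capillary electrophoresis. Positive direction fitted against DMSO.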

Test [10] concerns the target Estrogen receptor (Homo sapiens) (UniProt P03372). Put plainly: ATG_hERa_XSP2: Attagene TRANS-FACTORIAL Multi-Species (XSP2) HepG2 Assay for human Estrogen Receptor (ERa) (AID 2283827). The method in brief: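 Trans-activation of exogenous human ERa-Gal4 chimera read in HepG2 as reporter transcript after 24 h exposure; medium included 3 nM 6-alpha-fluorotestosterone and 1.5 nM norgestrel. Quantified by RT-PCR with capillary electrophoresis, positive-direction fitting against DMSO.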

Where “and” joins values, the source holds several entries; their conditions need not be identical. Equal entries are not always repeated. Inconclusive results are not listed. Some compounds were tested as several samples or in several runs, with calls that do not always agree. Calls of active or inactive are those of the source. How the source made its calls, unless noted: active means hit-call score of the fitted dose curve at least 0.9, where 1 is the maximum; inconclusive means response in the unintended direction; inactive means score below 0.9.

Sequence of Nuclear receptor subfamily 1 group I member 2 (Mus musculus) (O54915 whole entry, looked up): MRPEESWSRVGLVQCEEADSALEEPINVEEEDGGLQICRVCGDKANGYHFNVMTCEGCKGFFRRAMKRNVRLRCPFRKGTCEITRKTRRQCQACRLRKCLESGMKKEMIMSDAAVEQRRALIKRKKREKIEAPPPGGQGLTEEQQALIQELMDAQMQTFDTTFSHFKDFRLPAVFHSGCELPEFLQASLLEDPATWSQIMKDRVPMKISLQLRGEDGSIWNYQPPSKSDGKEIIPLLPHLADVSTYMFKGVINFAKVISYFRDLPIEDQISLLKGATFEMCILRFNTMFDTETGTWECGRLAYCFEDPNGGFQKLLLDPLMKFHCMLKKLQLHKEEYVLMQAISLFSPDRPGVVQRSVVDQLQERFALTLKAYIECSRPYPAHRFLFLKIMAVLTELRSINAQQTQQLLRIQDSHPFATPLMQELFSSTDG
Sequence of zebrafish Thyroid Hormone Receptor beta (TRb), thrb (gene 30607) (Q9PVE4 whole entry, looked up): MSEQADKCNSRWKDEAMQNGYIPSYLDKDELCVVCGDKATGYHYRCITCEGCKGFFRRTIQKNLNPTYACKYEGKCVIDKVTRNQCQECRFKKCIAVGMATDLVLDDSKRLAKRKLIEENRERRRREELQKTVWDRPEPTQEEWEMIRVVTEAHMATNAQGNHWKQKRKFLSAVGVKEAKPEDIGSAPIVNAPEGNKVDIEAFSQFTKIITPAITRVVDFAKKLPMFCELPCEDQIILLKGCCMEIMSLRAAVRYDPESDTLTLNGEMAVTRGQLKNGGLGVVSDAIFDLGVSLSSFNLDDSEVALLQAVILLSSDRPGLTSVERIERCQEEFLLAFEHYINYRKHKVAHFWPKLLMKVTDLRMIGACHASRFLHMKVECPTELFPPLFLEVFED
Sequence of mouse Peroxisome Proliferator-activated Receptor gamma (PPARg), Pparg (gene 19016) (P37238 whole entry, looked up, the tested form may be a part): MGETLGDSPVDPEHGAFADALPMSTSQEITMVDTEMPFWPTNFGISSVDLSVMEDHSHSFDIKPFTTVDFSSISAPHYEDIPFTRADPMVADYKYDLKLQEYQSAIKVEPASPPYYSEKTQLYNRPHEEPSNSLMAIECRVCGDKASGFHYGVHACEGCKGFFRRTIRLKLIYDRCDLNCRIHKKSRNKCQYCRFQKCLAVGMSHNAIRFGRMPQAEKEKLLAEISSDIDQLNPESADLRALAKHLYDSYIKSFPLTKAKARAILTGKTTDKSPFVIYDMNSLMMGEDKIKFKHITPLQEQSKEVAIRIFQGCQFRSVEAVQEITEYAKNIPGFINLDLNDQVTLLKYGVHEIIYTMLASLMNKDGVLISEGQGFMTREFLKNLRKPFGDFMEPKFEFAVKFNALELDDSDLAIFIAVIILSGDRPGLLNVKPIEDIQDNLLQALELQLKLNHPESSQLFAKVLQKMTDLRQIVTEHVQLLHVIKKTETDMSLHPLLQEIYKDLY
Sequence of zebrafish Thyroid Hormone Receptor alpha (TRa), thraa (gene 30670) (Q98867 whole entry, looked up, the tested form may be a part): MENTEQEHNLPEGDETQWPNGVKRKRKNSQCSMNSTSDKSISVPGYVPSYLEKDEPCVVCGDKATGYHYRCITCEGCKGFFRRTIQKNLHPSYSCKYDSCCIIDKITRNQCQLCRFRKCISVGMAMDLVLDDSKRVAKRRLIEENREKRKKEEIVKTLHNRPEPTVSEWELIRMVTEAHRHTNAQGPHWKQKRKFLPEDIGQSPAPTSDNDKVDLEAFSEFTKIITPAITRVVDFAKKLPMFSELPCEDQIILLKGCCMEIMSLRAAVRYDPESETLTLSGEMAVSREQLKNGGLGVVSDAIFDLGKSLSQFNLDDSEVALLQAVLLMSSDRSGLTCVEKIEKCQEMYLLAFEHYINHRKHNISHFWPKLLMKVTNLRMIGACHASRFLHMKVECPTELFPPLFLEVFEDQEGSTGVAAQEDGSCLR
Sequence of Peroxisome proliferator-activated receptor gamma (Homo sapiens) (P37231 whole entry, looked up, the tested form may be a part): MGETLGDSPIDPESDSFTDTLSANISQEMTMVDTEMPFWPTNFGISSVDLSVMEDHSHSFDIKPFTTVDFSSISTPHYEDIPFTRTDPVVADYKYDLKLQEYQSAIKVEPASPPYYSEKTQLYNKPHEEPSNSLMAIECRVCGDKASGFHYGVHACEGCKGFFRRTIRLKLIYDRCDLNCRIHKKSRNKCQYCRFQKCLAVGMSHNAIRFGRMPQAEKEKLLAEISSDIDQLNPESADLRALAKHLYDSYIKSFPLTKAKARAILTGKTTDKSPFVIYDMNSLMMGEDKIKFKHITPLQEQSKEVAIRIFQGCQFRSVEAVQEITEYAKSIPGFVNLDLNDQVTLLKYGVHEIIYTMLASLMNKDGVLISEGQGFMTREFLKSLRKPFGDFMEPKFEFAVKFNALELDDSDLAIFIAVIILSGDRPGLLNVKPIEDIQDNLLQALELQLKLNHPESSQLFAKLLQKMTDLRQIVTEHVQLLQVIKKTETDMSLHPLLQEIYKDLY
Sequence of Estrogen receptor (Homo sapiens) (P03372 whole entry, looked up, the tested form may be a part): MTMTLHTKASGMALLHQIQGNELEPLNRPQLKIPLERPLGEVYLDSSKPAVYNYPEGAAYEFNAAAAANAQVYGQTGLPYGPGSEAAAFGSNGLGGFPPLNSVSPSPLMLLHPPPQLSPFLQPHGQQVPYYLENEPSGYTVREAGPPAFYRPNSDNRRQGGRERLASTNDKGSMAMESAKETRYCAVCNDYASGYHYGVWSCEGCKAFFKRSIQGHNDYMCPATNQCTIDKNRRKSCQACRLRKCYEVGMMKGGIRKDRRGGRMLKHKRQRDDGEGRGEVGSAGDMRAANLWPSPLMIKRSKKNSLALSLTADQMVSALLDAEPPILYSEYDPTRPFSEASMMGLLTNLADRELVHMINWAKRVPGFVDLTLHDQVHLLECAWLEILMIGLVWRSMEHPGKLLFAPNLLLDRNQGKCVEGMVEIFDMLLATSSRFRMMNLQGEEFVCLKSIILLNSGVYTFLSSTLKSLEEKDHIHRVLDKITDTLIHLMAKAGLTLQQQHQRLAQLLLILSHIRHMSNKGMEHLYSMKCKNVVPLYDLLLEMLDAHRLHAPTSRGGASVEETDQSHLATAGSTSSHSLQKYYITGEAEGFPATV

With `CCC(CC)Nc1c([N+](=O)[O-])cc(C)c(C)c1[N+](=O)[O-]`, the AC50 in [1] is 8.22 µM (active) and 4.99 µM (active); in test [4], 266 nM (active) and 269 nM (active). Further, the compound was called inactive in test [2], in test [3], in test [5], in test [6], in test [7] and in test [8]. Also, the call in test [9] was inactive.
Regarding `CCCOCC(=Nc1ccc(Cl)cc1C(F)(F)F)n1ccnc1`, the compound was called inactive in test [1], in test [5], in [6], in [8] and in test [9]. For the same compound, the concentration at half-maximal activity (AC50) in test [2] was 0.909 µM (active); in test [3], 1.28 µM (active); in test [4], 9.9 µM (active).
`C#CC(C)(C)NC(=O)c1cc(Cl)cc(Cl)c1`: the call in test [1], in test [5], in [6], in test [7], in test [8] and in test [9] was inactive. Further, the AC50 in [4] was 26.8 µM (active).
For the compound `Nc1c(Cl)cc([N+](=O)[O-])cc1Cl`, the AC50 was 10.9 µM (active) and 17.4 µM (active) in test [10]; 25.7 µM (active) and 34.9 µM (active) in test [2]; 11.9 µM (active) and 41.8 µM (active) in [3]; 10.8 µM (active) and 9.9 µM (active) in test [4]; 23.6 µM (active) and 29.8 µM (active) in test [7]; 48.3 µM (active) in [9]. Moreover, the call in test [1], in test [5], in test [6] and in [9] was inactive.
As for `C#CCC1=C(C)C(OC(=O)C2C(C=C(C)C)C2(C)C)CC1=O` (centres undefined), the compound was classed as inactive in [1], in test [5], in test [6], in [7], in [8] and in test [9]. In addition, the figures for the half-maximal activity concentration (AC50) in [2], in test [3] and in test [4] were 22.6 µM (active), 30.2 µM (active) and 0.712 µM (active), respectively.
As for `CCOP(=S)(OCC)Oc1ccc2c(C)c(Cl)c(=O)oc2c1`, the AC50 in test [2] was 27 µM (active); in [3], 5.43 µM (active); in test [4] it was 0.00908 µM (active); in [7] it was 64.7 µM (active). Besides, the call in [6], in [8] and in [9] was inactive.
With `COc1ccc(C(=CC(=O)N2CCOCC2)c2ccc(Cl)cc2)cc1OC`, the half-maximal activity concentration (AC50) in [1] is 52.4 µM (active); in test [2], 19.8 µM (active); in test [3], 29.3 µM (active); in [4] it was 4.65 µM (active) and 4.32 µM (active). Moreover, the outcome in [1], in test [2], in test [3], in test [5], in [6] and in [8] was inactive. For the same compound, the outcome in test [9] was inactive.
For the compound `CCc1cccc(C)c1N(C(=O)CCl)C(C)COC` (centres undefined), the outcome in test [1], in test [5], in test [6], in [8] and in test [9] was inactive. Also, the concentration at half-maximal activity (AC50) in [2] is 55.8 µM (active); in [3] it was 27.3 µM (active); in test [4], 3.96 µM (active).
With `CCC(=O)Nc1ccc(Cl)c(Cl)c1`, the outcome in test [1], in test [3], in test [5], in [6], in [7] and in test [8] was inactive. The call in [9] was inactive. The half-maximal activity concentration (AC50) is 27.2 µM (active) in test [2]; 39.7 µM (active) in [3]; 27.6 µM (active) and 24.3 µM (active) in test [4].
Regarding `CCOP(=O)(NC(C)C)Oc1ccc(SC)c(C)c1` (centres undefined), the AC50 in test [1] was 100 µM (active) and 69 µM (active); in [2], 43.6 µM (active) and 36.6 µM (active); in [3] it was 31.6 µM (active) and 38.4 µM (active); in test [4] it was 4.34 µM (active) and 4.75 µM (active); in test [6] it was 100 µM (active). Besides, the compound was classed as inactive in test [5], in test [6], in [7], in test [8] and in test [9].

Usually AC50 stands for the concentration at which the activity in the assay is half-maximal.
